uPA surface inh = qHTS for Inhibitors of Cell Surface uPA Generation | cell surface uPA generation assay, qHTS | Potency, µM (highest dose often 38.3 µM), for the others: at the top dose activity change, negative = inhibition, usual class: inhibitors | AID 540303, 2011 | hit rate 0.31% among 330,000; active means well fitted inhibition curve with a large enough effect; inconclusive means small, poorly fitted or top-dose-only effect; inactive means no such curve, though single readings can be large or run the other way; tested in mouse RAW 264.7 cells; further: potency means the concentration at half of the fitted maximal effect; on the % scale 0 is the no-effect control and ±100 the full control effect; nearly all actives have a fitted effect of over 55% in size
Nrf2 ARE act = qHTS of Nrf2 Activators; AREc32 ARE-luciferase reporter (MCF7-derived line), luminescence, 24 h; Potency, µM (highest dose often 46.1 µM), for inactives: at the highest dose activation, actives largely listed as activators; hit rate 0.31% among 410,000; AID 624171, 2012; further: potency means the concentration at half of the fitted maximal effect; % of control where 0% means no effect; nearly all actives have a fitted effect of over 65% in size
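AREc32 cells carrying an ARE-driven firefly luciferase, 1000 cells/well in OPTI-MEM with 5% FBS, dosed after overnight attachment and incubated 24 hr at 37 deg C. Steady-Glo luminescence read after 30 min at RT.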
a7 integrin act = qHTS for Activators of Integrin-Mediated Alleviation for Muscular Dystrophy; alpha7betagal myoblasts, beta-gal FDG fluorescence, 48 h; Potency, µM (top dose mostly 38.3 µM), for inactives: top-dose activation, hits mostly activators; hit rate 0.064% among 350,000;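 further: potency means the concentration at half of the fitted maximal effect; 100% = response of the positive control SU9516; nearly all actives have a fitted effect of over 60% in size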
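Alpha7betagal+/- myoblasts (passage 13) were plated 16-24 hr, then exposed to compounds (1:260 dilution of DMSO stock) for 48 hours at 37C. After MPER lysis, β-galactosidase reporter activity was read as FDG fluorescence (ex 480/em 540) after 30 minutes.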
12-LOX inh = Primary qHTS assay for inhibitors of human arachidonate 12S-lipoxygenase (ALOX12): Round 2; hit rate 1.1% among 580,000; AID 1671190, 2021; Potency, µM (titrated, usually from 108 µM), for inactives: top-dose activity change, negative = inhibition, usual class: inhibitors; purified 12hLO, xylenol orange hydroperoxide absorbance; Polyunsaturated fatty acid lipoxygenase ALOX12 (Homo sapiens), P18054; further: potency means the concentration at half of the fitted maximal effect; on the % scale 0 is the no-effect control and ±100 the full control effect
Target sequence (P18054 whole entry, looked up): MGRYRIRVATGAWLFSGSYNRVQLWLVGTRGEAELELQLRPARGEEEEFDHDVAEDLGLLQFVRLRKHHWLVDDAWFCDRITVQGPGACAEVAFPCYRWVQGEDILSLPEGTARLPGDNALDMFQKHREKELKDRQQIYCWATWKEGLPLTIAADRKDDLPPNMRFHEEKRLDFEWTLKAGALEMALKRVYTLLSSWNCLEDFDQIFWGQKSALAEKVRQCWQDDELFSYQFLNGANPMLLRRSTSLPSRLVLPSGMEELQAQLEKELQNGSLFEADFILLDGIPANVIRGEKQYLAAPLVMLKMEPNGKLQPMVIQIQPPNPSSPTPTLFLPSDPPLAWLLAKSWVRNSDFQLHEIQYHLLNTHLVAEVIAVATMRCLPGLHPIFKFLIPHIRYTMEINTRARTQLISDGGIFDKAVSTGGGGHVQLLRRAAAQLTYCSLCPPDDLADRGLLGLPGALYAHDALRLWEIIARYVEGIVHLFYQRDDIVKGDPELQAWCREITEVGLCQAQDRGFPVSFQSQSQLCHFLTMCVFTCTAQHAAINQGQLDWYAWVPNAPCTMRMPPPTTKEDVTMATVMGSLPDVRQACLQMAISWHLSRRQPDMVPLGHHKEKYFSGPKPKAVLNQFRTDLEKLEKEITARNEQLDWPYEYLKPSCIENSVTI
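Purified human 12hLO at 150 nM in 25 mM Hepes, 0.01% Triton X-100, pH 7.0, preincubated 15 min at room temperature with compound. Reaction started with 40 uM arachidonic acid, 30 min at room temperature. Hydroperoxide measured by Fe-xylenol orange, 573/405 nm absorbance ratio.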
IL2 activator = qHTS of IL-2 Activators; hit rate 0.065% among 360,000; IL-2 activation reporter assay, cell-based qHTS; stimulated with anti-CD3/CD4/CD28 beads; in transgenic mouse T cells; activation, % (series mostly up to about 46 µM); in the data active means activation above about 50%; inconclusive means mostly about 30% to 49%; further: 0% is about no effect
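Screening format: compound pinned onto unstimulated transgenic mouse T cells, 60 min incubation, then anti-CD3/anti-CD4/anti-CD28 bead stimulation for 18 hours at 37 degrees C, followed by EGFP and DsRed detection.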
The depositor's hits bear a star; u = inconclusive; x = no result given; ! = not confirmed by another sample; [ ] = dose if it differs, or a comment. Only some compounds are listed: those with a hit (about 1.5% of all), similar ones and a draw of the others. Unless noted, the call rests on the fitted dose curve; in most records, active means well fitted curve in the direction sought with a large enough effect; inconclusive means small, poorly fitted or top-dose-only effect, or another doubt; inactive means no such curve, though single readings can be large; an effect the other way counts as inactive or inconclusive.

SMILES	uPA surface inh	Nrf2 ARE act	a7 integrin act	12-LOX inh	IL2 activator
O=C(Cn1cccc1-c1nc(-c2ccc(F)cc2)no1)NCc1ccc(F)cc1	x	x	x	-16%	x
CN(CC(=O)Nc1ccccc1Br)Cc1ccccc1N1CCCCC1	x	x	x	35%	x
O=C1C2CCCCCC1CN(Cc1ccccc1)C2	x	x	x	-18%	x
Cc1cccc(N2CCN(C(=O)c3ccc4c(c3)NC(=O)C(CSCc3cccc(F)c3)N4)CC2C)c1 (configuration not stated)	-25%	0%	15%	22µM*	-1
NC(=S)NNc1ccc(Cl)c(Cl)c1	-4%	3%	-28%	16µM*	0
Cc1ccc(-n2nc(C)c3c(C)cc(=O)n(CC(=O)NC(C)c4ccccc4)c32)cc1 (configuration not stated)	x	-1%	x	-15%	x
COc1ccc(-c2oc3c(c2C(=O)OCCCO)C(OCCO)CCC3)cc1 (configuration not stated)	x	-1%	x	15%	-1
COCCNc1ncnc2ccc(-c3ccccc3C)cc12	x	x	x	28µM*	x
Cc1cc2oc(=O)cc(CN3CCCCC3C)c2cc1C (configuration not stated)	-1%	0%	-27%	11µM*!	0
O=C(CNC(=O)c1ccccc1Cl)N/N=C/c1ccc2c(c1)OCO2	-6%	-1%	-12%	-2%	0
Cc1ccc(S(=O)(=O)SCCCSS(=O)(=O)c2ccc(C)cc2)cc1	2%	3%	-52%	1.8µM*	-7
CN1CCN(C(c2ccc(Br)cc2)c2cc(Cl)c3cccnc3c2O)CC1 (configuration not stated)	1%	u	-70%	10µM*	-6
CCCCOc1cccc(C2C(C(=O)c3ccc(C)o3)=C(O)C(=O)N2c2nnc(C)s2)c1 (configuration not stated)	-4%	5%	u	u	5
O=C(CCC(=O)N1CCN(c2ccc(F)cc2)CC1)N1CCN(c2ccc(F)cc2)CC1	3%	0%	6%	1.8µM*	0
CCOC(=O)CNC(=O)C(F)(F)C(F)(F)C(F)(F)C(F)(F)C(=O)NCC(=O)OCC	x	x	x	29%	x
O=C1N/C(=C/c2ccc(N3CCCC3)cc2)C(=O)N1c1ccccc1	-1%	8%	-21%	-10%	157*
Cc1ccc(S(=O)(=O)CC(=O)c2ccc(Cl)cc2)cc1	x	x	x	6%	x
COC(=O)c1ccc(C2/C(=C(\O)c3ccc4c(c3)OCCO4)C(=O)C(=O)N2c2nnc(C)s2)cc1 (configuration not stated)	7%	0%	-5%	u	0
Cn1c(-c2ccccc2)cnc1NCc1ccccc1	u	3%	-45%	u	0
C(=C\c1nc2ccccc2[nH]1)/c1ccccc1	u	-2%	u	u	-2
CC(C)(C)OC(=O)N1CCC(c2cc(=O)n3[nH]cc(C(=O)Nc4ccc(F)c(Cl)c4)c3n2)CC1	12%	0%	0%	-19%	1
CCOC(=O)c1sc(NC(=O)c2cccc(S(=O)(=O)N(CC)CC)c2)cc1C	x	-1%	2%	-4%	3
Cc1ccc2c(c1)c1c(n2CC(O)CNC(CO)(CO)CO)CCCC1 (configuration not stated)	11%	2%	3%	2%	-1
CNCC(=O)N1CCC2(CC1)CN(CCOc1ccccc1)C(=O)O2	x	x	x	1%	x
Cc1ccc(CCN2CCCCC23Cc2ccccc2CN(C(=O)CCC(=O)O)C3)cc1 (configuration not stated)	x	x	x	32µM*	x
SMILES	uPA surface inh	Nrf2 ARE act	a7 integrin act	12-LOX inh	IL2 activator
Cc1cc(C)cc(N(C(=O)c2cc3ccccc3oc2=O)C2C=CS(=O)(=O)C2)c1 (configuration not stated)	10%	14µM*	-32%	23%	-2
CN(C)C(=S)NC(=S)Nc1ccc2ccccc2c1	3%	23%	-43%	35µM*	-5
C=CCN(CC=C)C(=O)c1cccc(OC2CCN(S(=O)(=O)N(C)C)CC2)c1	0%	-1%	-8%	3%	-1
Cc1ccccc1-c1cncnc1NCCN1CCOCC1	x	x	x	-24%	x
COc1ccc(OC)c(C2CC(=O)N3CN(c4ccccc4)CSC3=C2C#N)c1 (configuration not stated)	-12%	3%	-5%	u	-3
Cc1ccccc1-c1noc(N)c1C#N	x	18µM*	-42%	-20%	-2
COc1cc(NC(=O)CC[C@H]2NC(=O)c3ccccc3NC2=O)ccc1-n1nc(C)cc1C	x	x	x	23%	x
Cc1ccccc1CC(=O)N1CCC2(CC1)NC(=O)N(c1ccccc1)N2	x	x	x	1.3µM*	x
COc1ccccc1C1CCN(Cc2ccc3ccccc3c2)CC1	-6%	6%	-20%	14µM*	29
Cc1ccc(S(=O)(=O)Nc2ccc3cc([N+](=O)[O-])ccc3c2[N+](=O)[O-])cc1	-2%	7%	20%	22µM*	1
O=C(C1=C(O)C(=O)N(CC2CCCO2)C1c1ccc(Cl)cc1Cl)c1ccco1 (configuration not stated)	-2%	1%	-18%	40µM*	0
O=C(CSc1ncnc2sc3c(c12)CCCCC3)Nc1ccc2c(c1)OCCO2	x	x	x	-1%	x
FC(F)(F)c1ccccc1-c1cc(NCc2cccnc2)ncn1	x	x	x	45µM*	x
COc1ccc(C2CC(=O)N3CN(c4ccc(C)c(Cl)c4)CSC3=C2C#N)cc1 (configuration not stated)	-22%	4%	10%	4µM*	0
Cc1ncsc1CN1C[C@@H](NC(=O)c2cccnc2)C[C@H]1CO	x	x	x	14µM*	x
COc1ccc(NC(=S)N/C(=N/S(=O)(=O)c2ccc(C)cc2)c2ccccc2)cc1	-14%	5%	0%	u	3
O=C(NCC(=O)N1CC=C(c2ccccc2)CC1)c1ccc(OC(F)F)cc1	u	0%	-21%	155%	0
C/C(=N/Nc1ccc(Cl)cc1)c1ccc(Br)s1	x	x	x	11µM*	x
Cn1c(=O)c2cc(C(=O)Nc3ccc(Cl)c4ncccc34)cnc2n(C)c1=O	x	x	x	-1%	x
CC1CCC(Nc2ccc3cc(S(=O)(=O)N4CCCC4)ccc3n2)CC1 (configuration not stated)	x	x	x	8.9µM*	x
Cc1ccc(-c2cc(Nc3cccc(C)c3)nc(C)n2)cc1	x	x	x	50µM*	x
N=c1c2c(n(Cc3ccc(Cl)c(Cl)c3)c3c1CCC3)CCCC2	-19%	2%	-47%	u	0
O=C(NCC(c1cccs1)N1CCOCC1)c1cc2ccccc2oc1=O (configuration not stated)	10%	4%	14%	18µM*!	0
FC(F)(F)c1cccc(NC(=S)NCCc2c[nH]c3ccccc23)c1	x	x	x	40µM*	x
Oc1ccc(Nc2ccc3ccccc3c2)cc1	-8%	16%	14%	45µM*	0
O=S(=O)(NC1c2ccccc2Oc2ccccc21)c1cccs1	x	x	x	6%	x
COc1ccc(C2/C(=C(\O)c3ccc4c(c3)CC(C)O4)C(=O)C(=O)N2Cc2cccnc2)c(OC)c1 (configuration not stated)	7%	0%	4%	11µM*	0
CN(C)CCCNS(=O)(=O)c1ccc(N2CCN(Cc3ccc4c(c3)OCO4)CC2)c([N+](=O)[O-])c1	-12%	3%	-62%	2.8µM*	-1
O=[N+]([O-])c1cc(S(=O)(=O)Nc2ccccc2)ccc1Nc1ccccc1	-8%	7%	-24%	-11%	0

Bioassay records (PubChem)
